In publication PMC12820563, “FoxP3 forms a head-to-head dimer in vivo and stabilizes its multimerization on adjacent microsatellites” one finds binding signal data, which are given here for 32 sequences.

The full ranking holds about 16,000 sequences; the median of “rpm ratio (pull-down/input)” is about 0.94, and the highest 2% start at about 1.7. For the sample, the highest values were picked, then their nearest neighbours and some sequences at random.

In this assay the target is T1, MBP-FoxP1dN (Mus musculus, UniProt P58462 326-579).
T1 sequence: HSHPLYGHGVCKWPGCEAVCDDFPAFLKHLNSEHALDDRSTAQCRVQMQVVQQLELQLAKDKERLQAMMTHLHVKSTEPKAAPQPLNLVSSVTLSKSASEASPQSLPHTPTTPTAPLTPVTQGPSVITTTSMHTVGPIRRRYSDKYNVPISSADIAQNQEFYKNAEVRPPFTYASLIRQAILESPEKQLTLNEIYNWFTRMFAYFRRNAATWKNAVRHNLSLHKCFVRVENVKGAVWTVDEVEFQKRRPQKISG
The experiment in a line: PD-seq (MBP pull-down with sequencing); 20 mM Tris-HCl pH 7.5, 100 mM NaCl, 1.5 mM MgCl2, 0.4 uM protein, 0.1 uM dsDNA library, 30 min, room temperature, amylose pull-down; high values mean tight binding. Particulars: protein: recombinant; tags: His6-MBP; chain copies: 2; dsDNA, one strand shown. In short, it runs like this: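 Protein and DNA were mixed at 0.4 µM and 0.1 µM and held for 30 min at room temperature in Tris pH 7.5 buffer with NaCl and MgCl2; the protein was a His6-MBP-tagged, N-terminally truncated mouse FoxP3 or FoxP1 fragment from E. coli, and the DNA a Klenow-filled double-stranded degenerate library. Amylose resin captured the complexes, which were washed three times. Binding is read as reads-per-million enrichment of pull-down versus input after Illumina sequencing, with replicates pooled.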
“GATGATTGTTCTCCCAGCTGATGAATTAGCTCAGTCGAGTAAACAAATTTTCCTAATCTTTCTGTTCAAGCGCCATCTAC”: the binding signal is 0.833 RPM ratio (pull-down/input).
Under “GATGATTGTTCTCCCAGCTGATGAATTGTCTTCTTCGAGTAAACAAATTTTCCTAATCTTTCTGTTCAAGCGCCATCTAC” stands 1.05 RPM ratio (pull-down/input); under “GATGATTGTTCTCCCAGCTGATGAATTGGATTCTTCGAGTAAACAAATTTTCCTAATCTTTCTGTTCAAGCGCCATCTAC”, 0.813 RPM ratio (pull-down/input).
Turning to “GATGATTGTTCTCCCAGCTGATGAATTTAGTGTTTCGAGTAAACAAATTTTCCTAATCTTTCTGTTCAAGCGCCATCTAC”, the binding signal is 1.15 RPM ratio (pull-down/input).
On to “GATGATTGTTCTCCCAGCTGATGAATTGTTTTTGTCGAGTAAACAAATTTTCCTAATCTTTCTGTTCAAGCGCCATCTAC”, for which the binding signal is 2.31 RPM ratio (pull-down/input).
For the sequence “GATGATTGTTCTCCCAGCTGATGAATTATTTACATCGAGTAAACAAATTTTCCTAATCTTTCTGTTCAAGCGCCATCTAC”, the binding signal is 2.34 RPM ratio (pull-down/input).
For the sequence “GATGATTGTTCTCCCAGCTGATGAATTATTCTTTTCGAGTAAACAAATTTTCCTAATCTTTCTGTTCAAGCGCCATCTAC”, the binding signal is 1.17 RPM ratio (pull-down/input).
With “GATGATTGTTCTCCCAGCTGATGAATTGTATCAATCGAGTAAACAAATTTTCCTAATCTTTCTGTTCAAGCGCCATCTAC”, the binding signal is 1.25 RPM ratio (pull-down/input).
Next, “GATGATTGTTCTCCCAGCTGATGAATTCTATCTGTCGAGTAAACAAATTTTCCTAATCTTTCTGTTCAAGCGCCATCTAC”: 0.875 RPM ratio (pull-down/input); “GATGATTGTTCTCCCAGCTGATGAATTGCTGTTATCGAGTAAACAAATTTTCCTAATCTTTCTGTTCAAGCGCCATCTAC”: 1.85 RPM ratio (pull-down/input).
As to “GATGATTGTTCTCCCAGCTGATGAATTGTTTTGTTCGAGTAAACAAATTTTCCTAATCTTTCTGTTCAAGCGCCATCTAC”, the binding signal is 1.97 RPM ratio (pull-down/input).
As to “GATGATTGTTCTCCCAGCTGATGAATTTTATACATCGAGTAAACAAATTTTCCTAATCTTTCTGTTCAAGCGCCATCTAC”, the binding signal is 1.09 RPM ratio (pull-down/input).
Next, “GATGATTGTTCTCCCAGCTGATGAATTTCCTATATCGAGTAAACAAATTTTCCTAATCTTTCTGTTCAAGCGCCATCTAC”: 0.903 RPM ratio (pull-down/input); “GATGATTGTTCTCCCAGCTGATGAATTGAGATCATCGAGTAAACAAATTTTCCTAATCTTTCTGTTCAAGCGCCATCTAC”: 0.904 RPM ratio (pull-down/input); “GATGATTGTTCTCCCAGCTGATGAATTTCTGATGTCGAGTAAACAAATTTTCCTAATCTTTCTGTTCAAGCGCCATCTAC”: 1.23 RPM ratio (pull-down/input).
Under “GATGATTGTTCTCCCAGCTGATGAATTGAGTTCGTCGAGTAAACAAATTTTCCTAATCTTTCTGTTCAAGCGCCATCTAC” stands 0.82 RPM ratio (pull-down/input).
For “GATGATTGTTCTCCCAGCTGATGAATTTATTTTTTCGAGTAAACAAATTTTCCTAATCTTTCTGTTCAAGCGCCATCTAC”, the binding signal is 1.41 RPM ratio (pull-down/input).
Next, “GATGATTGTTCTCCCAGCTGATGAATTGCGAATATCGAGTAAACAAATTTTCCTAATCTTTCTGTTCAAGCGCCATCTAC”: 1.17 RPM ratio (pull-down/input); “GATGATTGTTCTCCCAGCTGATGAATTAACATCATCGAGTAAACAAATTTTCCTAATCTTTCTGTTCAAGCGCCATCTAC”: 1.31 RPM ratio (pull-down/input).
Regarding “GATGATTGTTCTCCCAGCTGATGAATTATTTGCATCGAGTAAACAAATTTTCCTAATCTTTCTGTTCAAGCGCCATCTAC”, the binding signal is 1.89 RPM ratio (pull-down/input).
Take “GATGATTGTTCTCCCAGCTGATGAATTCTATTAGTCGAGTAAACAAATTTTCCTAATCTTTCTGTTCAAGCGCCATCTAC”: the binding signal is 1.14 RPM ratio (pull-down/input).
Turning to “GATGATTGTTCTCCCAGCTGATGAATTCGTATTGTCGAGTAAACAAATTTTCCTAATCTTTCTGTTCAAGCGCCATCTAC”, the binding signal is 2.07 RPM ratio (pull-down/input).
For “GATGATTGTTCTCCCAGCTGATGAATTAATGCCGTCGAGTAAACAAATTTTCCTAATCTTTCTGTTCAAGCGCCATCTAC”, the binding signal is 1.11 RPM ratio (pull-down/input).
As for “GATGATTGTTCTCCCAGCTGATGAATTATTTCTATCGAGTAAACAAATTTTCCTAATCTTTCTGTTCAAGCGCCATCTAC”, the binding signal is 1.13 RPM ratio (pull-down/input).
For “GATGATTGTTCTCCCAGCTGATGAATTGAGTATATCGAGTAAACAAATTTTCCTAATCTTTCTGTTCAAGCGCCATCTAC”, the binding signal was 1.1 RPM ratio (pull-down/input).
Under “GATGATTGTTCTCCCAGCTGATGAATTGAGTGACTCGAGTAAACAAATTTTCCTAATCTTTCTGTTCAAGCGCCATCTAC” stands 0.833 RPM ratio (pull-down/input); under “GATGATTGTTCTCCCAGCTGATGAATTGTTCGTTTCGAGTAAACAAATTTTCCTAATCTTTCTGTTCAAGCGCCATCTAC”, 1.15 RPM ratio (pull-down/input); under “GATGATTGTTCTCCCAGCTGATGAATTGCTTCGCTCGAGTAAACAAATTTTCCTAATCTTTCTGTTCAAGCGCCATCTAC”, 0.992 RPM ratio (pull-down/input).
Regarding “GATGATTGTTCTCCCAGCTGATGAATTCAGGGGGTCGAGTAAACAAATTTTCCTAATCTTTCTGTTCAAGCGCCATCTAC”, the binding signal is 0.723 RPM ratio (pull-down/input).
For the sequence “GATGATTGTTCTCCCAGCTGATGAATTTTTTAGCTCGAGTAAACAAATTTTCCTAATCTTTCTGTTCAAGCGCCATCTAC”, the binding signal was 0.853 RPM ratio (pull-down/input).
For the sequence “GATGATTGTTCTCCCAGCTGATGAATTATGTTCATCGAGTAAACAAATTTTCCTAATCTTTCTGTTCAAGCGCCATCTAC”, the binding signal is 1.04 RPM ratio (pull-down/input).
As for “GATGATTGTTCTCCCAGCTGATGAATTTACACAATCGAGTAAACAAATTTTCCTAATCTTTCTGTTCAAGCGCCATCTAC”, the binding signal is 1.87 RPM ratio (pull-down/input).
